Data taken from PubChem BioAssay AID1159580 (chemical genetic matrix, 2015).
The campaign covered roughly 5,500 compounds. About 2,000 (36%) were called active. Inconclusive results (about 18%) are left out. No stated cut-off is given here; in the data, active means normalized growth mostly below about 0.91 (no sharp cut-off); inconclusive means no clear call, values can overlap the other calls; inactive means mostly above about 0.92. This is one part of the list.

Experiment: chemical genetic growth profiling, strain panel (AID 1159580);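 further: tested at 20 µM; growth read once vehicle control cultures reached saturation at 30 °C; 1 = growth at the plate median or of vehicle wells; lower values mean less growth of the strain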
Settings: growth OD

Measured: normalized growth

NC[C@H](O)c1ccc(O)c(O)c1
inactive: S. cerevisiae deletion strains, locus YJR066W, strain TOR1, active compounds read low 0.934 | S. cerevisiae deletion strains, locus YJR075W, strain HOC1, active compounds read low 1.02 | S. cerevisiae deletion strains, locus YKL009W, strain mrt4, active compounds read low 1 | S. cerevisiae deletion strains, locus YKL068W, active compounds read low 1.01 | S. cerevisiae deletion strains, locus YKL085W, strain MDH1 (second series), active compounds read low 1.01 | S. cerevisiae deletion strains, locus YKL085W, strain MDH1, active compounds read low 1.01 | S. cerevisiae deletion strains, locus YKL160W, strain elf1, active compounds read low 1.02 | S. cerevisiae deletion strains, locus YKL190W, strain CNB1, active compounds read low 1.01 | S. cerevisiae deletion strains, locus YKR001C, strain vps1, active compounds read low 0.999 | S. cerevisiae deletion strains, locus YKR026C, strain gcn3, active compounds read low 1 | S. cerevisiae deletion strains, locus YKR091W, strain srl3, active compounds read low 1.01 | S. cerevisiae deletion strains, locus YLL001W, strain dnm1, active compounds read low 1.02 | S. cerevisiae deletion strains, locus YLL026W, active compounds read low 1.02 | S. cerevisiae deletion strains, locus YLL041C, strain sdh2, active compounds read low 1 | S. cerevisiae deletion strains, locus YLR027C, strain aat2, active compounds read low 1.01 | S. cerevisiae deletion strains, locus YLR039C, strain RIC1, active compounds read low 1 | S. cerevisiae deletion strains, locus YLR058C, strain SHM2, active compounds read low 1.01 | S. cerevisiae deletion strains, locus YLR102C, strain apc9, active compounds read low 1.02 | S. cerevisiae deletion strains, locus YLR113W, strain HOG1, active compounds read low 0.97 | S. cerevisiae deletion strains, locus YLR221C, strain rsa3, active compounds read low 1.01 | S. cerevisiae deletion strains, locus YLR258W, strain gsy2, active compounds read low 1.01 | S. cerevisiae deletion strains, locus YLR262C, strain YPT6 (second series), active compounds read low 1.02 | S. cerevisiae deletion strains, locus YLR262C, strain YPT6, active compounds read low 1.04 | S. cerevisiae deletion strains, locus YLR268W, strain sec22, active compounds read low 1.04 | S. cerevisiae deletion strains, locus YLR320W, strain mms22, active compounds read low 1.04 | S. cerevisiae deletion strains, locus YLR330W, strain CHS5, active compounds read low 1.01 | S. cerevisiae deletion strains, locus YLR342W, strain FKS1 (second series), active compounds read low 1.01 | S. cerevisiae deletion strains, locus YLR342W, strain FKS1, active compounds read low 1.01 | S. cerevisiae deletion strains, locus YLR357W, strain rsc2, active compounds read low 0.938 | S. cerevisiae deletion strains, locus YLR370C, strain arc18, active compounds read low 1.01 | S. cerevisiae deletion strains, locus YLR371W, strain rom2, active compounds read low 1.03 | S. cerevisiae deletion strains, locus YLR384C, strain iki3, active compounds read low 1 | S. cerevisiae deletion strains, locus YLR418C, strain cdc73, active compounds read low 1 | S. cerevisiae deletion strains, locus YML016C, strain PPZ1, active compounds read low 1 | S. cerevisiae deletion strains, locus YML032C, strain rad52, active compounds read low 1.02 | S. cerevisiae deletion strains, locus YML120C, strain ndi1, active compounds read low 1 | S. cerevisiae deletion strains, locus YML124C, strain tub3, active compounds read low 1.01 | S. cerevisiae deletion strains, locus YMR078C, strain ctf18, active compounds read low 1.02 | S. cerevisiae deletion strains, locus YMR125W, strain sto1, active compounds read low 0.952 | S. cerevisiae deletion strains, locus YMR129W, active compounds read low 0.993 | S. cerevisiae deletion strains, locus YMR205C, strain PFK2, active compounds read low 1.06 | S. cerevisiae deletion strains, locus YMR223W, strain ubp8, active compounds read low 0.99 | S. cerevisiae deletion strains, locus YMR231W, strain pep5, active compounds read low 0.995 | S. cerevisiae deletion strains, locus YMR263W, strain SAP30, active compounds read low 1.01 | S. cerevisiae deletion strains, locus YMR307W, strain GAS1, active compounds read low 0.979 | S. cerevisiae deletion strains, locus YNL067W, strain RPL9B, active compounds read low 1.01 | S. cerevisiae deletion strains, locus YNL071W, strain lat1, active compounds read low 0.997 | S. cerevisiae deletion strains, locus YNL183C, strain NPR1, active compounds read low 0.948 | S. cerevisiae deletion strains, locus YNL209W, strain ssb2, active compounds read low 0.999 | S. cerevisiae deletion strains, locus YNL233W, strain BNI4, active compounds read low 1.01 | S. cerevisiae deletion strains, locus YNL248C, strain rpa49, active compounds read low 0.978 | S. cerevisiae deletion strains, locus YNL250W, strain rad50, active compounds read low 1.01 | S. cerevisiae deletion strains, locus YNL271C, strain bni1, active compounds read low 1.01 | S. cerevisiae deletion strains, locus YNL298W, strain CLA4, active compounds read low 1 | S. cerevisiae deletion strains, locus YNL307C, strain MCK1, active compounds read low 1.02 | S. cerevisiae deletion strains, locus YNL322C, strain KRE1 (second series), active compounds read low 1.01 | S. cerevisiae deletion strains, locus YNR049C, strain mso1, active compounds read low 1.01 | S. cerevisiae deletion strains, locus YNR052C, strain pop2, active compounds read low 1.01 | S. cerevisiae deletion strains, locus YOL006C, strain TOP1, active compounds read low 0.941 | S. cerevisiae deletion strains, locus YOL012C, strain htz1 1.04 | S. cerevisiae deletion strains, locus YOL147C, strain pex11, active compounds read low 1.01 | S. cerevisiae deletion strains, locus YOR001W, strain rrp6, active compounds read low 0.969 | S. cerevisiae deletion strains, locus YOR061W, strain CKA2, active compounds read low 1.01 | S. cerevisiae deletion strains, locus YOR069W, strain VPS5, active compounds read low 1.01 | S. cerevisiae deletion strains, locus YOR070C, strain gyp1, active compounds read low 1 | S. cerevisiae deletion strains, locus YOR080W, strain dia2, active compounds read low 1.01 | S. cerevisiae deletion strains, locus YOR083W, strain WHI5, active compounds read low 1.05 | S. cerevisiae deletion strains, locus YOR106W, strain vam3, active compounds read low 1.04 | S. cerevisiae deletion strains, locus YOR136W, strain idh2, active compounds read low 1.02 | S. cerevisiae deletion strains, locus YOR144C, strain elg1, active compounds read low 1.01 | S. cerevisiae deletion strains, locus YOR184W, strain ser1, active compounds read low 1.06 | S. cerevisiae deletion strains, locus YOR231W, strain MKK1, active compounds read low 1 | S. cerevisiae deletion strains, locus YOR265W, strain rbl2, active compounds read low 1.01 | S. cerevisiae deletion strains, locus YOR270C, strain vph1, active compounds read low 0.944 | S. cerevisiae deletion strains, locus YOR290C, strain snf2, active compounds read low 1.01 | S. cerevisiae deletion strains, locus YOR316C, strain cot1, active compounds read low 1.01 | S. cerevisiae deletion strains, locus YPL051W, strain arl3, active compounds read low 0.99 | S. cerevisiae deletion strains, locus YPL078C, strain atp4, active compounds read low 1.01 | S. cerevisiae deletion strains, locus YPL106C, strain sse1, active compounds read low 1 | S. cerevisiae deletion strains, locus YPL240C, strain hsp82, active compounds read low 0.994 | S. cerevisiae deletion strains, locus YPL241C, strain CIN2, active compounds read low 1.01 | S. cerevisiae deletion strains, locus YPL256C, strain CLN2, active compounds read low 0.961 | S. cerevisiae deletion strains, locus YPR119W, strain clb2, active compounds read low 1.02 | S. cerevisiae deletion strains, locus YPR141C, strain kar3, active compounds read low 1.01 | S. cerevisiae deletion strains, locus YPR163C, strain tif3, active compounds read low 1.01 | S. cerevisiae deletion strains, locus YPR167C, strain met16, active compounds read low 1.02 | S. cerevisiae deletion strains, strain wtn01, active compounds read low 1.02 | S. cerevisiae strains, strain wild type, active compounds read low 1.01
active: S. cerevisiae deletion strains, locus YMR058W, strain fet3, active compounds read low 0.841
